{"source": "PubChem BioAssay (NCATS)", "key": {"[1]": {"assay": "Primary qHTS for inhibitors of nuclear receptor binding SET domain protein 2 (NSD2) in an RCH-ACV wild type WT cells (2C) (AID 1645877); further: nearly all actives have a fitted effect of over 70% in size"}, "[2]": {"biological_target": "Catechol O-methyltransferase (Homo sapiens) (UniProt P21964)", "sequence (P21964 whole entry, looked up)": "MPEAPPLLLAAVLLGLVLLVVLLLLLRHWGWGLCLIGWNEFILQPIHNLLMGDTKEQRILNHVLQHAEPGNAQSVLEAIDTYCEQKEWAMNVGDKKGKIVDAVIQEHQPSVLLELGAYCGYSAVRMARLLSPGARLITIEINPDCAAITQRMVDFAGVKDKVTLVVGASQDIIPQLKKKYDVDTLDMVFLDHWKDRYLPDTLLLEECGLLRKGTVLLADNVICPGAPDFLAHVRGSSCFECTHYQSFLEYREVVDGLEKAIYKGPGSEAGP", "assay": "Confirmatory Screen for Target Class Profiling of Small Molecule Inhibitors of Methyltransferases (AID 1745852; calls by dose curve)", "conditions": "MTase-Glo luminescence, SAH detection, recombinant enzyme; measured here: COMT max response; stronger effect = lower value"}, "[3]": {"biological_target": "Guanidinoacetate N-methyltransferase (Homo sapiens) (UniProt Q14353)", "assay": "Confirmatory Screen for Target Class Profiling of Small Molecule Inhibitors of Methyltransferases (AID 1745852); on activity change, negative = inhibition: on the % scale 0 is the no-effect control and ±100 the full control effect", "conditions": "activity change, negative = inhibition: at 57.3 µM (top of the series) unless noted"}, "[4]": {"biological_target": "Nicotinamide N-methyltransferase (Homo sapiens) (UniProt P40261)", "sequence (P40261 whole entry, looked up)": "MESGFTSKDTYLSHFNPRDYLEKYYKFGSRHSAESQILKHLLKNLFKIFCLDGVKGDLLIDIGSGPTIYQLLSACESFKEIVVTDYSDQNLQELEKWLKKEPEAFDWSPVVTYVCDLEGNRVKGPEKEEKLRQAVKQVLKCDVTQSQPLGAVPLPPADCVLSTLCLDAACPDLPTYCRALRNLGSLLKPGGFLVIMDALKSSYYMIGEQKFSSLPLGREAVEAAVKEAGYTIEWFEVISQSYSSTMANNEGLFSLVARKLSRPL", "assay": "Confirmatory Screen for Target Class Profiling of Small Molecule Inhibitors of Methyltransferases (AID 1745852)", "conditions": "MTase-Glo luminescence, SAH detection, recombinant enzyme; measured here: NNMT max response; stronger effect = lower value"}, "[5]": {"biological_target": "Phenylethanolamine N-methyltransferase (Homo sapiens) (UniProt P11086)", "sequence (P11086 whole entry, looked up)": "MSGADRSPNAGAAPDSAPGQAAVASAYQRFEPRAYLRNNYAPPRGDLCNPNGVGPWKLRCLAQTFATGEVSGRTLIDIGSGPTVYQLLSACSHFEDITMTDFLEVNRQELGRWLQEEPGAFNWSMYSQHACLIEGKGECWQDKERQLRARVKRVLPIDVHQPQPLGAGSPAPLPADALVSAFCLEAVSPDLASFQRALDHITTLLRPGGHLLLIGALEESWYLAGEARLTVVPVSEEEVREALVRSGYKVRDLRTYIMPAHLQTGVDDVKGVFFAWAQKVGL", "assay": "Confirmatory Screen for Target Class Profiling of Small Molecule Inhibitors of Methyltransferases (AID 1745852)", "conditions": "MTase-Glo luminescence, SAH detection, recombinant enzyme; measured here: PNMT max response; stronger effect = lower value"}}, "note": "Several values for one entry are separate records, joined by “and”; a condition that tells them apart may be missing. Equal entries are not always repeated. Inconclusive results are not listed. Activity calls are given as the source filed them. Unless noted, the call rests on the fitted dose curve; in most records, active means well fitted inhibition curve with a large enough effect; inconclusive means small, poorly fitted or top-dose-only effect; inactive means no such curve, though single readings can be large or run the other way. Potency means the concentration at half of the fitted maximal effect.", "data": [{"smiles": "C=C[C@H]1[C@H](O[C@@H]2O[C@H](CO)[C@@H](O)[C@H](O)[C@H]2O)OC=C(C(=O)OC)[C@H]1CCOC(=O)c1cc(O)c(O)c(O)c1", "values": [{"measurement": "Potency", "setting": "[1]", "value": "inactive"}, {"measurement": "activity", "setting": "[2]", "value": -67.5, "unit": "%"}, {"measurement": "activity change, negative = inhibition", "setting": "[3]", "value": "1.49% [at 29.8 µM]"}, {"measurement": "activity", "setting": "[4]", "value": 0.422, "unit": "%"}, {"measurement": "activity", "setting": "[5]", "value": -11.3, "unit": "%"}]}, {"smiles": "CCC(C)C(=O)OC1CC(O)C23C4OCC5(C(O)CC2C1(C)C(O)O4)C3C(=O)C(O)C1(C)C(O)(c2ccoc2)CC2OC251", "note": "(stereo not given)", "values": [{"measurement": "Potency", "setting": "[1]", "value": "76.5 nM (active)"}, {"measurement": "activity", "setting": "[2]", "value": -73, "unit": "%"}, {"measurement": "activity change, negative = inhibition", "setting": "[3]", "value": "-8.15% [at 19.1 µM]"}, {"measurement": "activity", "setting": "[4]", "value": -4.23, "unit": "%"}, {"measurement": "activity", "setting": "[5]", "value": -2.09, "unit": "%"}]}, {"smiles": "CN(c1ccccc1CNc1nc(Nc2ccc3c(c2)CC(=O)N3)ncc1C(F)(F)F)S(C)(=O)=O", "values": [{"measurement": "Potency", "setting": "[1]", "value": "1030 nM (active)"}, {"measurement": "activity", "setting": "[2]", "value": -5.57, "unit": "%"}, {"measurement": "activity change, negative = inhibition", "setting": "[3]", "value": -2.47, "unit": "%"}, {"measurement": "activity", "setting": "[4]", "value": -47.3, "unit": "%"}, {"measurement": "activity", "setting": "[5]", "value": -5.42, "unit": "%"}]}, {"smiles": "C/C=C/c1cc(OC)c2c(c1)[C@@H](C)[C@@H](c1ccc(O)c(OC)c1)O2", "values": [{"measurement": "Potency", "setting": "[1]", "value": "14200 nM (active)"}, {"measurement": "activity", "setting": "[2]", "value": -61.3, "unit": "%"}, {"measurement": "activity change, negative = inhibition", "setting": "[3]", "value": -6.75, "unit": "%"}, {"measurement": "activity", "setting": "[4]", "value": -7.01, "unit": "%"}, {"measurement": "activity", "setting": "[5]", "value": -5.03, "unit": "%"}]}, {"smiles": "CCN1CCN(Cc2ccc(NC(=O)Nc3ccc(Oc4cc(NC)ncn4)cc3)cc2C(F)(F)F)CC1", "values": [{"measurement": "Potency", "setting": "[1]", "value": "3.65 µM (active) and 2.35 µM (active)"}, {"measurement": "activity", "setting": "[2]", "value": -1.25, "unit": "%"}, {"measurement": "activity change, negative = inhibition", "setting": "[3]", "value": 0, "unit": "%"}, {"measurement": "activity", "setting": "[4]", "value": -7.66, "unit": "%"}, {"measurement": "activity", "setting": "[5]", "value": -2.63, "unit": "%"}]}, {"smiles": "CC(C)c1cc(CNc2nc(Nc3cc(C4CC4)[nH]n3)cc(N3CCN(C)CC3)n2)on1", "values": [{"measurement": "Potency", "setting": "[1]", "value": "29 nM (active) and 66.1 nM (active)"}, {"measurement": "activity", "setting": "[2]", "value": -7.12, "unit": "%"}, {"measurement": "activity change, negative = inhibition", "setting": "[3]", "value": -5.05, "unit": "%"}, {"measurement": "activity", "setting": "[4]", "value": -12.7, "unit": "%"}, {"measurement": "activity", "setting": "[5]", "value": -6.69, "unit": "%"}]}, {"smiles": "CC/C=C\\CCO[C@@H]1O[C@H](CO)[C@@H](O)[C@H](O)[C@H]1O", "values": [{"measurement": "Potency", "setting": "[1]", "value": "inactive"}, {"measurement": "activity", "setting": "[2]", "value": -74.1, "unit": "%"}, {"measurement": "activity change, negative = inhibition", "setting": "[3]", "value": 0, "unit": "%"}, {"measurement": "activity", "setting": "[4]", "value": 1.9, "unit": "%"}, {"measurement": "activity", "setting": "[5]", "value": 0.287, "unit": "%"}]}, {"smiles": "COc1cccc(-c2cc(NCc3ccc4c(c3)OCO4)nc(N)n2)c1", "values": [{"measurement": "Potency", "setting": "[1]", "value": "163 nM (active)"}, {"measurement": "activity", "setting": "[2]", "value": -1.69, "unit": "%"}, {"measurement": "activity change, negative = inhibition", "setting": "[3]", "value": 0, "unit": "%"}, {"measurement": "activity", "setting": "[4]", "value": -16.1, "unit": "%"}, {"measurement": "activity", "setting": "[5]", "value": -2.8, "unit": "%"}]}, {"smiles": "NCCCNc1ccc(Nc2nccc(Nc3cc(C4CC4)[nH]n3)n2)cc1", "values": [{"measurement": "Potency", "setting": "[1]", "value": "515 nM (active)"}, {"measurement": "activity", "setting": "[2]", "value": -13.5, "unit": "%"}, {"measurement": "Potency", "setting": "[3]", "value": "27100 nM (active)"}, {"measurement": "activity", "setting": "[4]", "value": -57.6, "unit": "%"}, {"measurement": "activity", "setting": "[5]", "value": -35.6, "unit": "%"}]}, {"smiles": "C=C1C(=O)OC2/C=C(\\CO)CC/C=C(\\C=O)CC(OC(=O)CC(C)C)C12", "note": "(stereo not given)", "values": [{"measurement": "Potency", "setting": "[1]", "value": "2260 nM (active)"}, {"measurement": "activity", "setting": "[2]", "value": -71, "unit": "%"}, {"measurement": "activity change, negative = inhibition", "setting": "[3]", "value": -0.648, "unit": "%"}, {"measurement": "activity", "setting": "[4]", "value": -4.38, "unit": "%"}, {"measurement": "activity", "setting": "[5]", "value": -2.45, "unit": "%"}]}]}
